# From PubChem BioAssay AID651629 (Sanford-Burnham Center for Chemical Genomics, 2012)
# The other results are listed elsewhere or left out. Calls of active or inactive are those of the source.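 The calls were made as follows: active = mean inhibition across replicates of 40% or more; inactive = mean inhibition below 40%.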
# Assay: triacylglycerol accumulation inhibitors, retest, confirmation, cell-based, single concentration, Nile Red fluorescence, H9c2 (AID 651629);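 also: plate controls were DMSO only wells for no effect and Triacsin C treated wells for full effect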
# Conditions: H9c2 lipid accumulation, at 12.5 µM, stronger effect = higher value, cells loaded with 200 µM oleic acid
row,Structure (SMILES),inhibition
1,C/C(=N\Nc1ccc(Cl)nn1)c1ccccc1O,66.4% (active)
2,COc1ccc2sc(-c3ccc(N(C)C)cc3)c(C#CCO)c2c1,85.7% (active)
3,CN(C)CC(O)COc1ccc(C(C)(C)c2ccc(OCC(O)CN(C)C)cc2)cc1 (stereo unspecified),20.9% (inactive)
4,CCN(CC)CCC(c1ccc2c(c1)OCO2)c1c(OC)cc(OC)c2c(-c3ccccc3)cc(=O)oc12 (stereo unspecified),47.8% (active)
5,Cc1ccc(/C=N/NC(=S)Nc2cccc(S(=O)(=O)N(C)C)c2)o1,20.8% (inactive)
6,Cc1ccccc1NC(=O)CSc1nc2ccc(Nc3nc(N4CCOCC4)nc(N4CCOCC4)n3)cc2s1,77.3% (active)
7,COc1ccc(S(=O)(=O)N2CCc3ccccc32)cc1C(=O)Nc1cc(S(C)(=O)=O)ccc1Cl,16.4% (inactive)
8,Cc1ccc(-c2nc3ccccc3[nH]2)cc1NC(=O)c1sc2ccccc2c1Cl,35.7% (inactive)
9,CCOCCC(=O)Nc1ccc2c(c1)c(=O)n(C)n2-c1ccc2ccccc2c1,47.5% (active)
10,COc1cc(NC(=O)c2cncc(-c3ccc(C#N)cc3)c2)cc(C(=O)Nc2cccc(C(F)(F)F)c2)c1,39.1% (inactive)
11,CC(C)C(=O)N1CCC2(CC1)Oc1ccc(F)cc1C(=O)C21CC(c2ccccc2)=NO1 (stereo unspecified),-2.17% (inactive)
